About 7,900 targets were measured; listed, in parts, are those with a hit and a random draw of the rest. About 0.6% of all pairs of compound and target were hits.
Assays:
Experiment in all cases: log2 fold change, soluble protein after heating vs DMSO (PISA); higher = thermal stabilisation; K562 cells, 10 uM, 30 min; active = over 0.2 and 3.5 SD of the protein, either way, in both replicates (recomputed)
[1] = compound: CS(=O)(=O)c1ccc(-c2cnc(N)c(C(=O)Nc3ccccc3)n2)cc1
Summary of the method: (§1)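 Soluble protein was defined as the supernatant after 21,000xg for 90 min. It came from K562 cells at 2×10^6 cells/mL given 10 μM compound for 30 min, heated in aliquots for 3 min across 48°C-58°C, pooled, and extracted in PBS with 0.5% NP-40 at 4°C, and was quantified by TMTpro 16plex LC-MS/MS with equalised channel sums. Thermal stability against control samples, from duplicates, is reported as log2 fold change.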

[2] = compound: C[C@@H](Oc1cc(-c2cnn(C3CCNCC3)c2)cnc1N)c1c(Cl)ccc(F)c1Cl [crizotinib]
Summary of the method: as §1

[3] = compound: C[C@@H]1COCCN1C2=NC(=NC(=C2)C3(CC3)S(=O)(=O)C)C4=C5C=CNC5=CC=C4
Summary of the method: as §1

[4] = compound: C[C@H](C1=CC=C(C=C1)C(=O)NC2=C3C=CNC3=NC=C2)N
Summary of the method: as §1

[5] = compound: C[C@H](Nc1ncnc2nc[nH]c12)c1cc2cccc(Cl)c2c(=O)n1-c1ccccc1 [duvelisib]
Summary of the method: as §1

[6] = compound: Cc1cc(Nc2cc(CN3CCOCC3)c3nc(C)c(Cc4ccc(Cl)cc4F)n3n2)n[nH]1 [gandotinib]
Summary of the method: as §1

[7] = compound: Cc1cc(Nc2cc(N3CCN(C)CC3)nc(Sc3ccc(NC(=O)C4CC4)cc3)n2)n[nH]1 [tozasertib]
Summary of the method: as §1

[8] = compound: Cc1cc(SCc2sc(-c3ccc(C(F)(F)F)cc3)nc2C)ccc1OCC(=O)O
Summary of the method: as §1

[9] = compound: Cc1ccc(-n2nc(C(C)(C)C)cc2NC(=O)Nc2ccc(OCCN3CCOCC3)c3ccccc23)cc1 [doramapimod]
Summary of the method: as §1

[10] = compound: Cc1ccc(C(=O)N(CCCN)[C@@H](c2nc3cc(Cl)ccc3c(=O)n2Cc2ccccc2)C(C)C)cc1 [ispinesib]
Summary of the method: as §1

[11] = compound: Cc1ccc(NC(=O)c2ccc(CN3CC[C@H](N(C)C)C3)c(C(F)(F)F)c2)cc1Nc1nccc(-c2cncnc2)n1 [bafetinib]
Summary of the method: as §1

[12] = compound: Cc1cccc(CC(=O)N2CCc3c2ccc(-c2cn(C)c4ncnc(N)c24)c3F)n1
Summary of the method: as §1

[13] = compound: Cc1cn(-c2cc(NC(=O)c3ccc(C)c(Nc4nccc(-c5cccnc5)n4)c3)cc(C(F)(F)F)c2)cn1 [nilotinib]
Summary of the method: as §1

[14] = compound: Cc1nc(Nc2n[nH]c3c2CN(C(=O)N[C@H](CN(C)C)c2ccccc2)C3(C)C)c2sccc2n1
Summary of the method: as §1

[15] = compound: Cc1nc(Nc2ncc(C(=O)Nc3c(C)cccc3Cl)s2)cc(N2CCN(CCO)CC2)n1 [dasatinib]
Summary of the method: as §1

[16] = compound: Cc1ncc(-c2ccnc(Nc3ccc(S(C)(=O)=O)cc3)n2)n1C(C)C
Summary of the method: as §1

[17] = compound: Cn1cc(-c2ccc3c(c2)CCN3C(=O)Cc2cccc(C(F)(F)F)c2)c2c(N)ncnc21
Summary of the method: as §1

[18] = compound: Cn1cc(-c2ccc3nnc(C(F)(F)c4ccc5ncccc5c4)n3n2)cn1
Summary of the method: as §1

[19] = compound: Cn1cncc1[C@@](N)(c1ccc(Cl)cc1)c1ccc2c(c1)c(-c1cccc(Cl)c1)cc(=O)n2C [tipifarnib]
Summary of the method: as §1

[20] = compound: FC(F)(F)c1ccc(/C=C/c2nc(COc3ccc(CCCCn4ccnn4)cc3)co2)cc1 [mubritinib]
Summary of the method: as §1

Measured: log2 fold change

ARFRP1 (UniProt Q13795)
UniProt Q13795, sequence (Q13795 whole entry, looked up): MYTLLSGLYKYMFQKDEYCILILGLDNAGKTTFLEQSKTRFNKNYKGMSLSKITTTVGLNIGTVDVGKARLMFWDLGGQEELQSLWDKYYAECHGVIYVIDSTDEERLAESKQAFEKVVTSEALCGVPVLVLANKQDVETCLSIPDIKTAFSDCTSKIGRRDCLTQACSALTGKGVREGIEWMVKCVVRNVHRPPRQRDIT
active: [12] 0.327
inactive: [1] -0.024 | [2] -0.004 | [3] 0.091 | [4] -0.027 | [5] 0.019 | [6] -0.159 | [7] -0.03 | [8] -0.069 | [9] 0.003 | [10] 0.027 | [11] 0.025 | [13] -0.061 | [14] -0.014 | [15] -0.017 | [16] 0.112 | [17] 0.11 | [18] -0.003 | [19] -0.069 | [20] -0.019

ARFGAP1 (UniProt Q8N6T3)
UniProt Q8N6T3, sequence (Q8N6T3 whole entry, looked up): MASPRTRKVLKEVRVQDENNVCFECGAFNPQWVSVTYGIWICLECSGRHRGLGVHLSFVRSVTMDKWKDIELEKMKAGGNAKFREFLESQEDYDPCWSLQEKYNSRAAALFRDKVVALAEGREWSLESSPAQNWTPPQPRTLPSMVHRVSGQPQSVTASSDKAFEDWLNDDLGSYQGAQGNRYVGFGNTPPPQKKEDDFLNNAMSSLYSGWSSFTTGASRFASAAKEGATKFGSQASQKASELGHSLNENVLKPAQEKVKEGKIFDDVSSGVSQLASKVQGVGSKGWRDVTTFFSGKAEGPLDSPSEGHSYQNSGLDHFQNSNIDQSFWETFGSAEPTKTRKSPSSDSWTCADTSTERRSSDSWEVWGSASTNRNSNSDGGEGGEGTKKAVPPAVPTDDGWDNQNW
inactive: [1] 0.009 | [2] 0.094 | [3] 0.048 | [4] -0.016 | [5] -0.011 | [6] -0.038 | [7] 0.138 | [8] 0.047 | [9] -0.13 | [10] 0.008 | [11] -0.041 | [12] -0.009 | [13] -0.015 | [14] -0.193 | [15] -0.097 | [16] -0.004 | [17] -0.003 | [18] 0.008 | [19] -0.036 | [20] -0.022

ABCB6 (UniProt Q9NP58)
UniProt Q9NP58, sequence (Q9NP58 whole entry, looked up): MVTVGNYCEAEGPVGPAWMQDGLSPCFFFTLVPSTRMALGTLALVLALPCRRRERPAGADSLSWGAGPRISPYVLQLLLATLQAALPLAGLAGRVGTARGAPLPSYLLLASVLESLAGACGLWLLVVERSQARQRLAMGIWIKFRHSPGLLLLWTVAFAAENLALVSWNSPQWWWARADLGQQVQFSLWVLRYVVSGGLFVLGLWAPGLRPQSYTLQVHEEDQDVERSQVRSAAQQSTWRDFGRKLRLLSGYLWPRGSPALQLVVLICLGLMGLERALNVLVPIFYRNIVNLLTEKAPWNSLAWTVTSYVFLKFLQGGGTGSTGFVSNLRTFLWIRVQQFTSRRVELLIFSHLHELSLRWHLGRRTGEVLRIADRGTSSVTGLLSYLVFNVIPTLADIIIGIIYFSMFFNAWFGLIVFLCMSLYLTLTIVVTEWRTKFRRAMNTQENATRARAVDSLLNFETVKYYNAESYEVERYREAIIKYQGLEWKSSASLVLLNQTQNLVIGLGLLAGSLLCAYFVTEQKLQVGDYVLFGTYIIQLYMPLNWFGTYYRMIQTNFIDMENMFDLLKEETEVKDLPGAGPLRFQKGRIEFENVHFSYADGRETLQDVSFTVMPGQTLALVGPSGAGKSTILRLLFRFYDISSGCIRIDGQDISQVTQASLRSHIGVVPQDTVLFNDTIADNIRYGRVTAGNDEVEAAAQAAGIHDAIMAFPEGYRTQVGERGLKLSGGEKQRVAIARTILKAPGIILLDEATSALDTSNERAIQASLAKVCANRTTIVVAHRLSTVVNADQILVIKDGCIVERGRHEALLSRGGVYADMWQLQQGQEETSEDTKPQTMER
inactive: [1] 0.03 | [3] 0.093 | [4] -0.057 | [5] 0.015 | [6] -0.031 | [7] -0.017 | [8] -0.028 | [9] 0.049 | [10] -0.207 | [11] -0.035 | [12] 0.014 | [13] 0.022 | [14] 0.032 | [15] -0.001 | [16] 0.024 | [17] 0 | [18] -0.025 | [19] 0.005 | [20] 0.001
active: [2] -0.457

BTAF1 (UniProt O14981)
inactive: [1] 0.055 | [2] -0.076 | [3] 0.094 | [4] 0.041 | [5] -0.016 | [6] -0.05 | [7] 0.015 | [8] 0.044 | [9] 0.006 | [10] 0.016 | [11] -0.158 | [12] 0.025 | [13] -0.004 | [14] -0.059 | [15] -0.131 | [16] 0.035 | [17] 0.04 | [18] -0.003 | [19] -0.034 | [20] -0.022

BCCIP isoform 2 (UniProt Q9P287)
UniProt Q9P287, sequence (Q9P287 whole entry, looked up): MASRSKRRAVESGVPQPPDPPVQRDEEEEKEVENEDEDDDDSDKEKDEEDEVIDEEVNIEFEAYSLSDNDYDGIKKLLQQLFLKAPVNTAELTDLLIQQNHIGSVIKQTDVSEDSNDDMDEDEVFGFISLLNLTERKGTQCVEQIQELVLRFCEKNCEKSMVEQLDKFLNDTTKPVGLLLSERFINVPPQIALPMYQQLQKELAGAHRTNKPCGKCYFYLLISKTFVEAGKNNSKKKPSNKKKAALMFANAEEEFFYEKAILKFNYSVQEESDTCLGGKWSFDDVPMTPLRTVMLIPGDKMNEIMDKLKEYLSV
inactive: [1] -0.006 | [2] -0.012 | [3] 0 | [4] 0.062 | [5] 0.067 | [6] -0.047 | [7] 0 | [8] 0.011 | [9] -0.008 | [10] 0.059 | [11] 0.014 | [12] 0.021 | [13] -0.046 | [14] -0.029 | [15] -0.071 | [16] 0.017 | [17] -0.064 | [18] -0.007 | [19] -0.015 | [20] -0.023

ANXA5 (UniProt P08758)
UniProt P08758, sequence (P08758 whole entry, looked up): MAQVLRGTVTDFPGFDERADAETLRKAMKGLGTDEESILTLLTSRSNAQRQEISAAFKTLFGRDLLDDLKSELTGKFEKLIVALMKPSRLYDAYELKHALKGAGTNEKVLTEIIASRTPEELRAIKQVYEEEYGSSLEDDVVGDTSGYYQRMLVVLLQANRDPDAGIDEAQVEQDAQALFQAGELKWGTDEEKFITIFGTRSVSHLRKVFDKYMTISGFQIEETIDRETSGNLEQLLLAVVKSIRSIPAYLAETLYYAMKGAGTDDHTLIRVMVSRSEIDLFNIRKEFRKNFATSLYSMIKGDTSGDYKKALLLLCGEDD
inactive: [1] 0.03 | [2] 0.045 | [3] 0.108 | [4] -0.002 | [5] 0.043 | [6] -0.083 | [7] 0.041 | [8] 0.052 | [9] -0.059 | [10] 0.006 | [11] 0.019 | [12] 0.058 | [13] -0.015 | [14] -0.052 | [15] -0.079 | [16] 0.006 | [17] 0.017 | [18] 0.025 | [19] -0.061 | [20] 0.009

BRK1 isoform 2 (UniProt Q8WUW1)
UniProt Q8WUW1, sequence (Q8WUW1 whole entry, looked up): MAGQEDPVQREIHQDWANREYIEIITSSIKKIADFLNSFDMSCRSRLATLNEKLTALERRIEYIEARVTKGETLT
inactive: [1] -0.004 | [2] 0.029 | [3] 0.11 | [4] -0.276 | [5] 0.086 | [6] -0.024 | [7] -0.047 | [8] -0.035 | [9] -0.041 | [10] 0.18 | [11] -0.043 | [12] 0.007 | [13] 0.02 | [14] -0.051 | [15] 0.054 | [16] -0.051 | [17] 0.047 | [18] 0.186 | [19] -0.049 | [20] 0.002

BUB1B isoform 3 (UniProt O60566)
UniProt O60566, sequence (O60566 whole entry, looked up): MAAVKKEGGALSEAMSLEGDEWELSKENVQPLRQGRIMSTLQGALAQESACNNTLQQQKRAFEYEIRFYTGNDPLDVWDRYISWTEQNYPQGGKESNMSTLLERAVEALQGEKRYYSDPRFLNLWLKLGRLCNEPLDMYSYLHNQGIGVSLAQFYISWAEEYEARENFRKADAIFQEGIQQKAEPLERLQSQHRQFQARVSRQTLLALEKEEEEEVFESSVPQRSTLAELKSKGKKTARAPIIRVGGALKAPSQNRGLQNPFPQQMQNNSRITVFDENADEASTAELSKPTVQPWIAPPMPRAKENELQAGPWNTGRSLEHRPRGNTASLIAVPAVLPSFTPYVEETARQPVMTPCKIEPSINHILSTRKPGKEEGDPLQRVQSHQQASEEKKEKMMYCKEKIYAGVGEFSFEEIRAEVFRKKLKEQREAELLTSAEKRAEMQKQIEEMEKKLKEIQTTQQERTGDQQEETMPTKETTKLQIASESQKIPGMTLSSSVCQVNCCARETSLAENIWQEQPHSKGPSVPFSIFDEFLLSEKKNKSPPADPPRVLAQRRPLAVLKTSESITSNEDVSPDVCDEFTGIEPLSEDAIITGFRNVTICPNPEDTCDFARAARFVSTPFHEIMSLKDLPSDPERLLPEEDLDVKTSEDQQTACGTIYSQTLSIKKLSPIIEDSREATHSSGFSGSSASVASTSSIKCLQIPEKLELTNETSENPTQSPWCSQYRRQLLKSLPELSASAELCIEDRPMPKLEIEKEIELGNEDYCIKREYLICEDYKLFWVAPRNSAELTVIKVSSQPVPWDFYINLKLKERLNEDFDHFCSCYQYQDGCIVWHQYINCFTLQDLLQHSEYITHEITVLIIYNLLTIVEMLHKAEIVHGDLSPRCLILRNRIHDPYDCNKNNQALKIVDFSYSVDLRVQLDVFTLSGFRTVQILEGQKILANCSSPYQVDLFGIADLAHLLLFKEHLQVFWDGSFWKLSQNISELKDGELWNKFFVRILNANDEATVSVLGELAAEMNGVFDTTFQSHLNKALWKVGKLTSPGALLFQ
inactive: [1] -0.015 | [2] -0.108 | [3] 0.013 | [4] 0.083 | [5] 0.011 | [6] -0.207 | [7] 0.119 | [8] 0.057 | [9] 0.047 | [10] -0.072 | [11] 0.03 | [12] 0.107 | [13] -0.089 | [14] -0.142 | [15] -0.13 | [16] 0.02 | [17] 0 | [18] 0.017 | [19] -0.114 | [20] 0.012

ALDH18A1 (UniProt P54886)
UniProt P54886, sequence (P54886 whole entry, looked up): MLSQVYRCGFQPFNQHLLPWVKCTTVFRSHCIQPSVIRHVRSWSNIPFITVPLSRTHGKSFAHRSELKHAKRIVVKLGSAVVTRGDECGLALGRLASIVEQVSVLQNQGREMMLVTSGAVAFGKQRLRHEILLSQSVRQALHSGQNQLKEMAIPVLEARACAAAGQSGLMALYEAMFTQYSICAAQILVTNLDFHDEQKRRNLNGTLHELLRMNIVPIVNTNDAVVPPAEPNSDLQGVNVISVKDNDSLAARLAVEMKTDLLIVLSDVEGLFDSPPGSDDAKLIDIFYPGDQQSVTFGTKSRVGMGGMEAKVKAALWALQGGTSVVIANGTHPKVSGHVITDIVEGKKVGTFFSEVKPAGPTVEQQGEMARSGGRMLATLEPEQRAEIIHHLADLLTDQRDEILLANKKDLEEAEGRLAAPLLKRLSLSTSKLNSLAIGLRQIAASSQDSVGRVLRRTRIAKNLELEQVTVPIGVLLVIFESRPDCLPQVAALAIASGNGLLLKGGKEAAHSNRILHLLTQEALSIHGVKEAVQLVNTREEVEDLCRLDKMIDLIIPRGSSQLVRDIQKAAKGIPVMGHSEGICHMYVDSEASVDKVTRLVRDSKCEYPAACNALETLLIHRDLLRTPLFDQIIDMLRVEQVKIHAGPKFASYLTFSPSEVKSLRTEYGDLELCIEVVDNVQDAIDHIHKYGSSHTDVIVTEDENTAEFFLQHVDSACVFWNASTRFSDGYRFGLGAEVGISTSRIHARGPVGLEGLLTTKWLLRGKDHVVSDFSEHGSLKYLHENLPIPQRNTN
active: [20] -0.561
inactive: [1] -0.281 | [2] 0.08 | [3] -0.13 | [4] -0.036 | [5] -0.255 | [6] -0.323 | [7] 0.024 | [8] 0.032 | [9] -0.146 | [10] 0.164 | [11] -0.206 | [12] 0.071 | [13] -0.3 | [14] -0.15 | [15] -0.133 | [16] 0.042 | [17] -0.202 | [18] -0.128 | [19] -0.141

AARSD1 isoform 3 (UniProt Q9BTE6)
inactive: [1] 0.062 | [2] 0.054 | [3] 0.012 | [4] 0.013 | [5] -0.04 | [6] -0.081 | [7] 0.055 | [8] 0.038 | [9] -0.05 | [10] 0.067 | [11] 0.009 | [12] 0.065 | [13] -0.013 | [14] -0.038 | [15] -0.062 | [16] 0.031 | [17] -0.004 | [18] 0.002 | [19] 0.022 | [20] 0.064

ARAF (UniProt P10398)
UniProt P10398, sequence (P10398 whole entry, looked up): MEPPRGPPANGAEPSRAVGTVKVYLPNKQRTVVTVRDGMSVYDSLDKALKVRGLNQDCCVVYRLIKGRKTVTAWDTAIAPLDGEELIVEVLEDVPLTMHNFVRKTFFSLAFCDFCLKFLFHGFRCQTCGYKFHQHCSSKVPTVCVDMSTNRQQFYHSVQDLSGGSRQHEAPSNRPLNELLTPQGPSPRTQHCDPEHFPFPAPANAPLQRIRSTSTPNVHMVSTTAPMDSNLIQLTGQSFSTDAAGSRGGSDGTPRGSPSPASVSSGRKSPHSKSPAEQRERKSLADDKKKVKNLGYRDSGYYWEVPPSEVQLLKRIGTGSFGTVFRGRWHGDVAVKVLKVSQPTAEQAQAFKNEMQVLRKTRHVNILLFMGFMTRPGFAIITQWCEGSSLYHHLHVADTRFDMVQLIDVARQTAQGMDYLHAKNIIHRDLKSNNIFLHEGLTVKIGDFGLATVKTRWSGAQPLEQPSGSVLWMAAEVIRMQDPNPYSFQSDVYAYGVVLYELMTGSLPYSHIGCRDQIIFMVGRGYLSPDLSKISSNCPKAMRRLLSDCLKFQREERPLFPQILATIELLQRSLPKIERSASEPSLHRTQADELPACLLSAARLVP
inactive: [1] 0.012 | [2] -0.093 | [3] 0.059 | [4] 0.112 | [5] -0.009 | [6] 0.039 | [7] -0.074 | [8] 0.081 | [9] -0.035 | [10] -0.051 | [11] -0.015 | [12] 0.01 | [13] -0.021 | [15] -0.031 | [16] 0.009 | [17] 0.007 | [18] -0.003 | [19] 0.144 | [20] -0.092
active: [14] -0.236

BMP2K (UniProt Q9NSY1)
active: [2] 0.411 | [4] 0.402 | [14] 0.534
inactive: [1] 0.136 | [3] 0 | [5] -0.078 | [6] 0.319 | [7] 0.318 | [8] -0.051 | [9] 0.024 | [10] -0.017 | [11] 0.037 | [12] -0.107 | [13] -0.067 | [15] 0 | [16] 0.34 | [17] -0.016 | [18] -0.036 | [19] 0.016 | [20] -0.042

ALKBH5 (UniProt Q6P6C2)
inactive: [1] 0.048 | [2] 0.032 | [3] -0.11 | [4] 0.013 | [5] 0.012 | [6] 0.267 | [7] -0.167 | [8] -0.055 | [9] -0.01 | [10] 0.007 | [11] 0.038 | [12] -0.15 | [13] 0.018 | [14] -0.025 | [15] 0.014 | [16] 0.011 | [17] -0.042 | [18] 0.011 | [19] 0.077 | [20] -0.019

BLOC1S3 (UniProt Q6QNY0)
inactive: [1] -0.001 | [2] 0.014 | [3] 0.116 | [4] 0.065 | [5] 0.068 | [6] -0.132 | [7] -0.012 | [8] -0.052 | [9] -0.038 | [10] 0.012 | [11] -0.02 | [12] 0.006 | [13] -0.067 | [14] 0.031 | [15] -0.051 | [16] -0.022 | [17] 0.017 | [18] 0.078 | [19] -0.103 | [20] -0.027

ACSL5 isoform 3 (UniProt Q9ULC5)
inactive: [1] -0.014 | [2] -0.146 | [3] 0.11 | [4] 0.009 | [5] -0.024 | [6] 0.021 | [7] -0.076 | [8] -0.033 | [9] 0.059 | [10] -0.316 | [12] -0.01 | [13] -0.055 | [14] -0.06 | [15] 0.062 | [16] 0.012 | [17] 0.066 | [18] 0.007 | [19] 0.043 | [20] -0.018
active: [11] -0.271

ARL6IP4 (UniProt Q66PJ3)
UniProt Q66PJ3, sequence (Q66PJ3 whole entry, looked up): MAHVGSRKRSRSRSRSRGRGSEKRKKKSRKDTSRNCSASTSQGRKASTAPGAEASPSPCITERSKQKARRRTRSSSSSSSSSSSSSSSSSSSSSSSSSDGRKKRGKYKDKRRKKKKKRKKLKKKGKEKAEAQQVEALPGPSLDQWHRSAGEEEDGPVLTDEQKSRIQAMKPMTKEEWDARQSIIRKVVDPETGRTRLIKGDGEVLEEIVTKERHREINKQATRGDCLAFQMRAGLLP
inactive: [1] 0.014 | [2] 0.026 | [3] 0.036 | [4] -0.093 | [5] 0.039 | [6] 0.114 | [7] -0.005 | [8] -0.038 | [9] 0.013 | [10] -0.051 | [11] -0.042 | [12] 0.002 | [13] -0.012 | [15] 0.016 | [16] 0.013 | [17] 0.112 | [18] -0.038 | [19] 0.019 | [20] 0.023
active: [14] -0.459

— the supplement of paper PMC10849652
